Test results taken from the supplement of paper PMC10849652.
The full data set covers some 7,900 targets. This sample favours those with a hit. About 0.6% of all pairs of compound and target were hits.

Legend:
Assay in all cases: log2 fold change, soluble protein after heating vs DMSO (PISA); higher = thermal stabilisation; K562 cells, 10 uM, 30 min; active = over 0.2 and 3.5 SD of the protein, either way, in both replicates (recomputed)
[1] = compound: COC1=CC=C(C=C1)CN2C=CC3=C2C=C(C=C3)C(=O)NO
Summary of the method: (§1)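 Values are thermal stability changes relative to control samples and are taken from duplicates. They are stated as log2 fold changes. Before quantification by TMTpro 16plex LC-MS/MS with equalised channel sums, K562 cells at 2×10^6 cells/mL were treated with 10 μM compound for 30 min, heated in aliquots for 3 min across 48°C-58°C, pooled, extracted in PBS with 0.5% NP-40 at 4°C, and centrifuged at 21,000xg for 90 min to give the soluble supernatant.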

filanesib = compound: CON(C)C(=O)N1N=C(c2cc(F)ccc2F)S[C@@]1(CCCN)c1ccccc1 [filanesib]
Summary of the method: as §1

zotarolimus = compound: CO[C@H]1C[C@@H]2CC[C@@H](C)[C@@](O)(O2)C(=O)C(=O)N2CCCC[C@H]2C(=O)O[C@H]([C@H](C)C[C@@H]2CC[C@H](n3cnnn3)[C@H](OC)C2)CC(=O)[C@H](C)/C=C(\C)[C@@H](O)[C@@H](OC)C(=O)[C@H](C)C[C@H](C)/C=C/C=C/C=C/1C [zotarolimus]
Summary of the method: as §1

idasanutlin = compound: COc1cc(C(=O)O)ccc1NC(=O)[C@@H]1N[C@@H](CC(C)(C)C)[C@](C#N)(c2ccc(Cl)cc2F)[C@H]1c1cccc(Cl)c1F [idasanutlin]
Summary of the method: as §1

alisertib = compound: COc1cc(Nc2ncc3c(n2)-c2ccc(Cl)cc2C(c2c(F)cccc2OC)=NC3)ccc1C(=O)O [alisertib]
Summary of the method: as §1

[2] = compound: COc1cc2nc(-c3cc(F)ccc3O)nc(N[C@@H]3CNC[C@H]3C(C)(C)O)c2cc1OC
Summary of the method: as §1

gefitinib = compound: COc1cc2ncnc(Nc3ccc(F)c(Cl)c3)c2cc1OCCCN1CCOCC1 [gefitinib]
Summary of the method: as §1

[3] = compound: COc1cccc2cc(-c3nc([C@H]4CC[C@H](C(=O)O)CC4)n4ncnc(N)c34)[nH]c12
Summary of the method: as §1

lapatinib = compound: CS(=O)(=O)CCNCc1ccc(-c2ccc3ncnc(Nc4ccc(OCc5cccc(F)c5)c(Cl)c4)c3c2)o1 [lapatinib]
Summary of the method: as §1

pictilisib = compound: CS(=O)(=O)N1CCN(Cc2cc3nc(-c4cccc5[nH]ncc45)nc(N4CCOCC4)c3s2)CC1 [pictilisib]
Summary of the method: as §1

[4] = compound: CS(=O)(=O)c1ccc(-c2cnc(N)c(C(=O)Nc3ccccc3)n2)cc1
Summary of the method: as §1

crizotinib = compound: C[C@@H](Oc1cc(-c2cnn(C3CCNCC3)c2)cnc1N)c1c(Cl)ccc(F)c1Cl [crizotinib]
Summary of the method: as §1

[5] = compound: C[C@@H]1COCCN1C2=NC(=NC(=C2)C3(CC3)S(=O)(=O)C)C4=C5C=CNC5=CC=C4
Summary of the method: as §1

[6] = compound: C[C@H](C1=CC=C(C=C1)C(=O)NC2=C3C=CNC3=NC=C2)N
Summary of the method: as §1

duvelisib = compound: C[C@H](Nc1ncnc2nc[nH]c12)c1cc2cccc(Cl)c2c(=O)n1-c1ccccc1 [duvelisib]
Summary of the method: as §1

gandotinib = compound: Cc1cc(Nc2cc(CN3CCOCC3)c3nc(C)c(Cc4ccc(Cl)cc4F)n3n2)n[nH]1 [gandotinib]
Summary of the method: as §1

tozasertib = compound: Cc1cc(Nc2cc(N3CCN(C)CC3)nc(Sc3ccc(NC(=O)C4CC4)cc3)n2)n[nH]1 [tozasertib]
Summary of the method: as §1

[7] = compound: Cc1cc(SCc2sc(-c3ccc(C(F)(F)F)cc3)nc2C)ccc1OCC(=O)O
Summary of the method: as §1

doramapimod = compound: Cc1ccc(-n2nc(C(C)(C)C)cc2NC(=O)Nc2ccc(OCCN3CCOCC3)c3ccccc23)cc1 [doramapimod]
Summary of the method: as §1

ispinesib = compound: Cc1ccc(C(=O)N(CCCN)[C@@H](c2nc3cc(Cl)ccc3c(=O)n2Cc2ccccc2)C(C)C)cc1 [ispinesib]
Summary of the method: as §1

Measured: log2 fold change

NFATC2IP (UniProt Q8NCF5)
Sequence of UniProt Q8NCF5 (Q8NCF5 whole entry, looked up): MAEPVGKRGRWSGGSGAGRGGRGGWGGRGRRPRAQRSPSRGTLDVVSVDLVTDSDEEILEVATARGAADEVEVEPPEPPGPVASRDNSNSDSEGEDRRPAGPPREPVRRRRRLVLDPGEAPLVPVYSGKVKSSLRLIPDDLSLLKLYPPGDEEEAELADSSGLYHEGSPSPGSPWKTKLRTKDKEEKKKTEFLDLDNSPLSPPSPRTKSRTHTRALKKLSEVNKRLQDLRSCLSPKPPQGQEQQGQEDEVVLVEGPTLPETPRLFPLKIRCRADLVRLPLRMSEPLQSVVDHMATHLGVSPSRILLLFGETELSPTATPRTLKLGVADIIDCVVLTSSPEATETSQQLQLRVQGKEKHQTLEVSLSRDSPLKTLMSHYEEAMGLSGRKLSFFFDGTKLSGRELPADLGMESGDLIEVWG
inactive: [1] -0.008 | filanesib -0.015 | zotarolimus -0.021 | idasanutlin -0.141 | alisertib 0.01 | [2] 0.026 | gefitinib 0 | [3] 0.056 | lapatinib 0.029 | pictilisib 0.098 | [4] 0.014 | crizotinib 0.023 | [5] 0.195 | [6] -0.009 | duvelisib 0.121 | gandotinib 0.011 | tozasertib 0.03 | [7] 0.045 | doramapimod -0.03 | ispinesib 0.024

NRDC isoform 2 (UniProt O43847)
inactive: [1] 0 | filanesib -0.038 | zotarolimus 0.005 | idasanutlin -0.026 | alisertib 0.013 | [2] 0.076 | gefitinib -0.022 | [3] -0.001 | lapatinib -0.019 | pictilisib -0.029 | [4] 0.034 | crizotinib -0.065 | [5] 0.054 | [6] -0.034 | duvelisib 0.008 | gandotinib -0.029 | tozasertib 0.02 | [7] 0.089 | doramapimod -0.036 | ispinesib -0.022

MSTO1 (UniProt Q9BUK6)
Sequence of UniProt Q9BUK6 (Q9BUK6 whole entry, looked up): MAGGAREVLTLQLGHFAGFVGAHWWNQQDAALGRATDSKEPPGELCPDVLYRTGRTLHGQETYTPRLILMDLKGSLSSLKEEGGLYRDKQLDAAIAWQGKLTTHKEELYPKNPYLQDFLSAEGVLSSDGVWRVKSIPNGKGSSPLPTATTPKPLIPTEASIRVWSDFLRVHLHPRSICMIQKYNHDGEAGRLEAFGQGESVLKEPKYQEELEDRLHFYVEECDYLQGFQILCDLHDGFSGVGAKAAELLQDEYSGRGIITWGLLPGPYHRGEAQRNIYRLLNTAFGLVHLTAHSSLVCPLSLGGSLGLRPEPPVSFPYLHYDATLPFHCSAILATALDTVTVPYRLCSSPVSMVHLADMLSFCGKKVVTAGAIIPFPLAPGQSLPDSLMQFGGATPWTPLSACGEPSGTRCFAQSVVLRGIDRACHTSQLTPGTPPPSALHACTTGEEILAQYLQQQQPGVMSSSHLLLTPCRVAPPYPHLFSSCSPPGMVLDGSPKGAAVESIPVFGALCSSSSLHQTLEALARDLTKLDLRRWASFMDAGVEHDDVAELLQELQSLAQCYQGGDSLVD
inactive: [1] -0.022 | filanesib -0.078 | zotarolimus -0.045 | idasanutlin -0.08 | alisertib 0.007 | [2] 0.024 | gefitinib -0.018 | [3] 0.025 | lapatinib -0.009 | pictilisib 0.021 | [4] -0.014 | crizotinib -0.081 | [5] 0.09 | [6] 0.025 | duvelisib 0.009 | gandotinib -0.003 | tozasertib 0.02 | [7] 0.009 | doramapimod 0.027 | ispinesib -0.053

NUP205 (UniProt Q92621)
Sequence of UniProt Q92621 (Q92621 whole entry, looked up): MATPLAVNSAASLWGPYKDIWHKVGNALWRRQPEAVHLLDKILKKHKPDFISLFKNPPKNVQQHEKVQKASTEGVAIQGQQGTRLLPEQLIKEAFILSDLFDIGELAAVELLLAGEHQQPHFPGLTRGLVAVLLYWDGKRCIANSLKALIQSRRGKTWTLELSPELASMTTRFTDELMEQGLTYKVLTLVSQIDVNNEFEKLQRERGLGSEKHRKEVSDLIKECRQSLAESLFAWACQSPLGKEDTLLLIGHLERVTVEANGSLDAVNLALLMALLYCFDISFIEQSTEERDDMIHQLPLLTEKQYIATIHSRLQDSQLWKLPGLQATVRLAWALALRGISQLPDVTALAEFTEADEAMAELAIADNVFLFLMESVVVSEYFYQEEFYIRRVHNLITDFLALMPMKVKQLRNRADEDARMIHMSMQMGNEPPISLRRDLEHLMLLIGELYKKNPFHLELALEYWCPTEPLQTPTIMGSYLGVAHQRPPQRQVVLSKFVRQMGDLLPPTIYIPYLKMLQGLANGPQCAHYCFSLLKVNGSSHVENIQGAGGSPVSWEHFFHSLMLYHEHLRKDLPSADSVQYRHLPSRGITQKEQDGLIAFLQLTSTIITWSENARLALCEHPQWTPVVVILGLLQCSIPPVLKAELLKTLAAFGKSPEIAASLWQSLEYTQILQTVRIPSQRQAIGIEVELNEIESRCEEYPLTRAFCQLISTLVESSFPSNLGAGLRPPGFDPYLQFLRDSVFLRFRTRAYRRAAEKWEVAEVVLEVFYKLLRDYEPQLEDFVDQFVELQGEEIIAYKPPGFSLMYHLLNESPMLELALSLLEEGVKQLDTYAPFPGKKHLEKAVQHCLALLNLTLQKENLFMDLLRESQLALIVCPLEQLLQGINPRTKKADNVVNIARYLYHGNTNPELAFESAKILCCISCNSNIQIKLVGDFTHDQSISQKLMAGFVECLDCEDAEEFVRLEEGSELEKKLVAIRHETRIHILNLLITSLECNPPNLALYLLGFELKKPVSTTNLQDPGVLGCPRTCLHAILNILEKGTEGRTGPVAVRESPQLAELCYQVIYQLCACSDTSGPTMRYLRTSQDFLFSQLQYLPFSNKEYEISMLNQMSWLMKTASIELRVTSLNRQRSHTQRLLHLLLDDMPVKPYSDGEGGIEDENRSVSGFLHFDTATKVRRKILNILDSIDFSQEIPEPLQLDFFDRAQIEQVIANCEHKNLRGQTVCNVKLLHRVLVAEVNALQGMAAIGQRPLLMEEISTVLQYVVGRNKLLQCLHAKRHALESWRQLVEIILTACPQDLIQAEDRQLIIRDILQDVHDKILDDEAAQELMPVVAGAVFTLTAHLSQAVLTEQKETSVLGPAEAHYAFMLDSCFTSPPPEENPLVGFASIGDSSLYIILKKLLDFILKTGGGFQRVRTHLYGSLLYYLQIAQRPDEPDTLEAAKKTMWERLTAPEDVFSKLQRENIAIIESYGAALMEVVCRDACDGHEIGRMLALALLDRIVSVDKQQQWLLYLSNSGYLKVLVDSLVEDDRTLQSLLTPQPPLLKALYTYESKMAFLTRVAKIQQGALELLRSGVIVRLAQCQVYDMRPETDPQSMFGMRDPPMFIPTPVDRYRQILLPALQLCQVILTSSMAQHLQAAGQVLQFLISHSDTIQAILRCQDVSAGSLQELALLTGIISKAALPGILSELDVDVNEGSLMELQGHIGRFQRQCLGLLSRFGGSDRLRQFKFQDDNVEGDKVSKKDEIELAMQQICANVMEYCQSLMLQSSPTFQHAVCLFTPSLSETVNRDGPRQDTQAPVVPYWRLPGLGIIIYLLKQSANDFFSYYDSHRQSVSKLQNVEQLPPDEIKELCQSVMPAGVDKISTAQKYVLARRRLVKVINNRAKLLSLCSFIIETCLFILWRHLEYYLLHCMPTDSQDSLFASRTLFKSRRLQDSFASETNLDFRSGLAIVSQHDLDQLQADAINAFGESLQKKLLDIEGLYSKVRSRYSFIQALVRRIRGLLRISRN
inactive: [1] 0.015 | filanesib 0.01 | zotarolimus 0.009 | idasanutlin -0.08 | alisertib -0.014 | [2] 0.058 | gefitinib -0.011 | [3] -0.008 | lapatinib -0.03 | pictilisib -0.01 | [4] 0.001 | crizotinib -0.054 | [5] 0.002 | [6] -0.019 | duvelisib 0.018 | gandotinib -0.17 | tozasertib 0.025 | [7] 0.094 | doramapimod 0 | ispinesib -0.018

OSBP (UniProt P22059)
Sequence of UniProt P22059 (P22059 whole entry, looked up): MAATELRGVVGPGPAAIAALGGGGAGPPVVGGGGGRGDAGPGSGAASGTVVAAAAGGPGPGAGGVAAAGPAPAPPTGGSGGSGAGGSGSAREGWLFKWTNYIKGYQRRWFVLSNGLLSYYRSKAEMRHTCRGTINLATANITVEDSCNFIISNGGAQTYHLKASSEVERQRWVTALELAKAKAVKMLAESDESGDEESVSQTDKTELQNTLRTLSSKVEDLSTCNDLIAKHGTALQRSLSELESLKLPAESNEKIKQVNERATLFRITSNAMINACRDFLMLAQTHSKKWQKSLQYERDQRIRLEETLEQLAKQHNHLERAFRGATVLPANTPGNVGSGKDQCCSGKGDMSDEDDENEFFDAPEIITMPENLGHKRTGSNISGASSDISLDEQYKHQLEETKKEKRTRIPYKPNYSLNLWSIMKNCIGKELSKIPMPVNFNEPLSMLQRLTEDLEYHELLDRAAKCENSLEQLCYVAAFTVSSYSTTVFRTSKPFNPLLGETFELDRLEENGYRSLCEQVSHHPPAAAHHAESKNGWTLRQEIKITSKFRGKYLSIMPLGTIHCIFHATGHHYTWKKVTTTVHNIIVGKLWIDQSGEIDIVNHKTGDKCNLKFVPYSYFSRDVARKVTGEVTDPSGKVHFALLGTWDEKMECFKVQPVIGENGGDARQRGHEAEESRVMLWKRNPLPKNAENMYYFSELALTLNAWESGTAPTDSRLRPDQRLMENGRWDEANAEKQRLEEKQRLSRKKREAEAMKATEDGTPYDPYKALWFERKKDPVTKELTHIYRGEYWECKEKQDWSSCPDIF
active: ispinesib 0.216
inactive: [1] -0.018 | filanesib 0.009 | zotarolimus 0.007 | idasanutlin -0.019 | alisertib -0.046 | [2] 0.086 | gefitinib 0.019 | [3] -0.009 | lapatinib 0 | pictilisib 0.004 | [4] -0.015 | crizotinib 0.057 | [5] 0.025 | [6] -0.043 | duvelisib 0.074 | gandotinib -0.025 | tozasertib -0.009 | [7] 0.016 | doramapimod -0.028

MRPS6 (UniProt P82932)
active: idasanutlin -0.275
inactive: [1] 0.204 | filanesib -0.019 | zotarolimus 0.038 | alisertib 0.029 | [2] 0.012 | gefitinib -0.051 | [3] -0.081 | lapatinib 0.035 | pictilisib -0.003 | [4] -0.038 | crizotinib -0.076 | [5] 0.117 | [6] 0.085 | duvelisib -0.002 | gandotinib -0.016 | tozasertib 0.022 | [7] 0.081 | doramapimod 0.048 | ispinesib -0.208

NCAPD2 (UniProt Q15021)
inactive: [1] 0.025 | filanesib -0.006 | zotarolimus 0.061 | idasanutlin -0.072 | alisertib -0.005 | [2] 0.092 | gefitinib 0.029 | [3] -0.138 | lapatinib -0.024 | pictilisib 0.059 | [4] 0.018 | crizotinib -0.024 | [5] 0.004 | [6] 0.093 | duvelisib 0.035 | gandotinib -0.077 | tozasertib 0.092 | [7] 0.109 | doramapimod -0.049 | ispinesib -0.029

NMT2 (UniProt O60551)
inactive: [1] -0.064 | filanesib -0.018 | zotarolimus 0.019 | idasanutlin -0.062 | alisertib -0.096 | [2] 0.082 | gefitinib -0.069 | [3] -0.046 | lapatinib -0.047 | pictilisib 0.087 | [4] 0.043 | crizotinib -0.187 | [5] 0.059 | [6] 0.018 | duvelisib 0.038 | gandotinib 0.013 | tozasertib 0.042 | [7] 0.023 | doramapimod -0.013 | ispinesib -0.167

MON2 isoform 5 (UniProt Q7Z3U7)
inactive: [1] -0.003 | filanesib -0.017 | zotarolimus 0.101 | idasanutlin -0.147 | alisertib 0.046 | [2] 0.091 | gefitinib 0.039 | [3] -0.004 | lapatinib 0.036 | pictilisib 0.048 | [4] 0.044 | crizotinib -0.065 | [5] 0.081 | [6] 0.033 | duvelisib 0.173 | gandotinib -0.105 | tozasertib 0.011 | [7] 0.171 | doramapimod 0.077 | ispinesib -0.055

NDUFS4 (UniProt O43181)
inactive: [1] -0.018 | filanesib -0.019 | zotarolimus -0.022 | idasanutlin 0.035 | alisertib -0.074 | [2] -0.077 | gefitinib -0.008 | [3] 0.036 | lapatinib 0.029 | pictilisib -0.122 | [4] -0.035 | crizotinib -0.089 | [5] -0.027 | [6] 0.086 | duvelisib -0.086 | gandotinib 0.164 | tozasertib -0.098 | [7] -0.058 | doramapimod 0.018 | ispinesib -0.216

MRPS10 (UniProt P82664)
inactive: [1] -0.041 | filanesib 0.045 | zotarolimus 0.08 | idasanutlin -0.088 | alisertib -0.014 | [2] -0.017 | gefitinib -0.042 | [3] 0.012 | lapatinib 0.069 | pictilisib -0.112 | [4] 0.028 | crizotinib 0.005 | [5] -0.033 | [6] 0.08 | duvelisib -0.005 | gandotinib 0.019 | tozasertib 0.002 | [7] 0.002 | doramapimod 0.029
active: ispinesib -0.265

NMT1 (UniProt P30419)
Sequence of UniProt P30419 (P30419 whole entry, looked up): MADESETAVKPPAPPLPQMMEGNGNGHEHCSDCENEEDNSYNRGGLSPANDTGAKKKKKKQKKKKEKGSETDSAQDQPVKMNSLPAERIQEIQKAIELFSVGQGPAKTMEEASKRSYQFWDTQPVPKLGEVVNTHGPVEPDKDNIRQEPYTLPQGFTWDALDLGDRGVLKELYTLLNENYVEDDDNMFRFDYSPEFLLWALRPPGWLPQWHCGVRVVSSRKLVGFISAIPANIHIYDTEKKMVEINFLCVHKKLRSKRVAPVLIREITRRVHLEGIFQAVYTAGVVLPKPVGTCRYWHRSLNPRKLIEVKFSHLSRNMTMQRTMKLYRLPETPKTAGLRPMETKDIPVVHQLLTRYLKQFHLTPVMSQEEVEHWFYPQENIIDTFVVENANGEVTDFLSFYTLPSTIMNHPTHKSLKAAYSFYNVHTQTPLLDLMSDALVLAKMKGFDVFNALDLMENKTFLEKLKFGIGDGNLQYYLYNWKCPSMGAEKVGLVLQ
inactive: [1] -0.023 | filanesib -0.005 | zotarolimus 0.042 | idasanutlin -0.015 | alisertib -0.056 | [2] -0.009 | gefitinib -0.044 | [3] 0.018 | lapatinib 0.03 | pictilisib 0.029 | [4] 0.085 | crizotinib -0.17 | [5] -0.058 | [6] -0.032 | duvelisib -0.003 | gandotinib 0.066 | tozasertib -0.012 | [7] -0.003 | doramapimod 0 | ispinesib -0.164

NSMCE4A (UniProt Q9NXX6)
Sequence of UniProt Q9NXX6 (Q9NXX6 whole entry, looked up): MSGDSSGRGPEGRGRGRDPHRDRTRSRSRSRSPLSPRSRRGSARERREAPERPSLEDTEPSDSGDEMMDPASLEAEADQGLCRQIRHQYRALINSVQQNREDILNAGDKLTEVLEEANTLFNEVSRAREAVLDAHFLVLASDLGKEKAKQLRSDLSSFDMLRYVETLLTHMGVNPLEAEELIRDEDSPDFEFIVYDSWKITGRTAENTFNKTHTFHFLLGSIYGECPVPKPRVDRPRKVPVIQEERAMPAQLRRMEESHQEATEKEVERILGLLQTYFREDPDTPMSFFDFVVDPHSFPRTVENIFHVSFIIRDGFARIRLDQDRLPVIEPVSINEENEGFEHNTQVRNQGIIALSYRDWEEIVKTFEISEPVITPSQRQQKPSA
inactive: [1] 0.033 | filanesib 0.049 | zotarolimus 0.019 | idasanutlin 0.017 | alisertib -0.087 | [2] -0.018 | gefitinib 0.181 | lapatinib 0.034 | pictilisib -0.011 | [4] 0.038 | crizotinib 0.072 | [5] -0.055 | [6] -0.009 | duvelisib 0.119 | gandotinib 0.144 | tozasertib 0.086 | [7] 0.054 | doramapimod 0.047 | ispinesib 0.062
active: [3] -0.437

MND1 (UniProt Q9BWT6)
Sequence of UniProt Q9BWT6 (Q9BWT6 whole entry, looked up): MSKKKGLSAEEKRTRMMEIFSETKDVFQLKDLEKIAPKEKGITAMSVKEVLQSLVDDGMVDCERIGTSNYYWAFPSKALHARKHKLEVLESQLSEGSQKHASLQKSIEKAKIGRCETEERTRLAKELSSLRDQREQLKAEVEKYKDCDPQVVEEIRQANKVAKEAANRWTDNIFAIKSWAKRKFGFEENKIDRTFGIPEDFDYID
inactive: [1] -0.037 | filanesib -0.057 | zotarolimus -0.077 | idasanutlin 0.099 | alisertib 0.062 | [2] -0.235 | gefitinib -0.193 | [3] 0.03 | lapatinib -0.025 | pictilisib 0.032 | [4] 0 | crizotinib -0.217 | [5] 0.005 | [6] 0.018 | duvelisib 0.016 | gandotinib -0.076 | tozasertib -0.152 | [7] -0.024 | doramapimod 0.009 | ispinesib -0.184

NCKAP1 isoform 2 (UniProt Q9Y2A7)
inactive: [1] 0.019 | filanesib -0.042 | zotarolimus 0.025 | idasanutlin -0.035 | alisertib 0.067 | [2] 0.008 | gefitinib -0.009 | [3] -0.038 | lapatinib 0.016 | pictilisib -0.049 | [4] -0.021 | crizotinib -0.071 | [5] 0 | [6] -0.08 | duvelisib -0.006 | gandotinib -0.093 | tozasertib -0.017 | [7] 0.031 | doramapimod -0.027 | ispinesib 0.034
